Measured values: the supplement of paper PMC6555819

Legend:
Assay in all cases: PBM binding z-score (relative to random genomic background probes); higher = stronger binding; sequences stand for … in GC…GCGATTGACAGCGTAGAATGAAGG
[1] = test system: FXR:RXRa (NR concentration 270 nM, RXRa partner concentration 90 nM)
Procedure, shortened: (§1)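 For binding z-scores, the reference was random background probes on custom Agilent 4×180K protein-binding microarrays. These arrays were incubated 1 h with ligand-free nuclear receptor dimers in PBS pH 7.4, 2% milk, 0.02% Triton X-100, 1 mM DTT, 0.2 mg/mL BSA and 0.4 mg/ml salmon testes DNA. Fluorescence was scanned after antibody detection of each partner (one per run) and regression-normalized.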

[2] = test system: LXRa:RXRa (NR concentration 270 nM, RXRa partner concentration 90 nM)
Procedure, shortened: as §1

[3] = test system: LXRa homodimer (NR concentration 270 nM)
Procedure, shortened: as §1

[4] = test system: LXRb:RXRa (NR concentration 270 nM, RXRa partner concentration 90 nM)
Procedure, shortened: as §1

[5] = test system: LXRb homodimer (NR concentration 270 nM)
Procedure, shortened: as §1

[6] = test system: PPARa:RXRa (NR concentration 270 nM, RXRa partner concentration 90 nM)
Procedure, shortened: as §1

[7] = test system: PPARg:RXRa (NR concentration 180 nM, RXRa partner concentration 90 nM)
Procedure, shortened: as §1

[8] = test system: PPARg:RXRa 270nM:90nM, anti-RXR (NR concentration 270 nM, RXRa partner concentration 90 nM)
Procedure, shortened: as §1

[9] = test system: PPARg:RXRa 30nM:10nM, anti-RXR (NR concentration 30 nM, RXRa partner concentration 10 nM)
Procedure, shortened: as §1

[10] = test system: PPARg:RXRa 90nM:30nM, anti-RXR (NR concentration 90 nM, RXRa partner concentration 30 nM)
Procedure, shortened: as §1

[11] = test system: PPARg:RXRa DBDmut IVT, anti-RXR (DBD mutation: RXRa K156A/R161A, NR concentration 270 nM, RXRa partner concentration 90 nM)
Procedure, shortened: as §1

[12] = test system: PPARg:RXRa IVT, anti-PPARg (NR concentration 270 nM, RXRa partner concentration 90 nM)
Procedure, shortened: as §1

[13] = test system: PPARg DBDmut:RXRa IVT, anti-PPARg (DBD mutation: PPARg1 K132A/R137A, NR concentration 270 nM, RXRa partner concentration 90 nM)
Procedure, shortened: as §1

[14] = test system: PPARg DBDmut IVT, anti-PPARg (DBD mutation: PPARg1 K132A/R137A, NR concentration 270 nM)
Procedure, shortened: as §1

[15] = test system: PPARg homodimer (NR concentration 180 nM)
Procedure, shortened: as §1

[16] = test system: PXR:RXRa (NR concentration 270 nM, RXRa partner concentration 90 nM)
Procedure, shortened: as §1

[17] = test system: PXR homodimer (NR concentration 270 nM)
Procedure, shortened: as §1

[18] = test system: RARa:RXR (NR concentration 270 nM, RXRa partner concentration 90 nM)
Procedure, shortened: as §1

[19] = test system: RARa homodimer (NR concentration 270 nM)
Procedure, shortened: as §1

[20] = test system: RARb:RXRa (NR concentration 270 nM, RXRa partner concentration 90 nM)
Procedure, shortened: as §1

Row | Sequence | PBM binding z-score [1] | PBM binding z-score [2] | PBM binding z-score [3] | PBM binding z-score [4] | PBM binding z-score [5] | PBM binding z-score [6] | PBM binding z-score [7] | PBM binding z-score [8] | PBM binding z-score [9] | PBM binding z-score [10] | PBM binding z-score [11] | PBM binding z-score [12] | PBM binding z-score [13] | PBM binding z-score [14] | PBM binding z-score [15] | PBM binding z-score [16] | PBM binding z-score [17] | PBM binding z-score [18] | PBM binding z-score [19] | PBM binding z-score [20]
1 | CCAGACAGGTGAATGGTAACTCAGTCTGGTACGC | -0.448 | -0.493 | -0.271 | -0.246 | -0.723 | 0.129 | 0.419 | 0.128 | -0.647 | -0.216 | 0.897 | 0.735 | -0.452 | -0.717 | 0.288 | -0.4 | -0.302 | -0.379 | -0.0506 | 0.381
2 | AATACAGGGTCACTAGGCCAGATTAGGTACGAAT | 6.03 | 5.16 | 1.09 | 4.11 | 1.11 | 5.92 | 7.81 | 6.39 | 3.62 | 5.04 | 3.7 | 5.68 | 1.98 | 3.15 | 2.45 | 3.32 | 0.427 | 4.17 | 0.909 | 4.09
3 | TCACATAGGTAAAAGGTGAAAGTCGGTGTGGTAA | 1.8 | 1.56 | 0.139 | 1.69 | -0.337 | 4.37 | 5.76 | 6.66 | 5.78 | 7.03 | 2.98 | 3.19 | 0.93 | 0.575 | 1.93 | 1.81 | 0.153 | 3.24 | 0.922 | 1.92
4 | TCGAGTAGGTTACCAATGGGGCATTCACCTTTCT | 0.403 | 1.81 | -0.322 | 1.57 | -0.26 | 1.55 | 0.512 | 1.43 | 1.26 | 1.47 | 3.38 | 2.75 | 0.0374 | 0.508 | 0.0872 | 0.579 | -0.637 | 1.1 | -0.777 | 1.13
5 | GCTATTAGTTGAAAGGGCAACCAAATGATTCTCG | 0.334 | 0.735 | 0.214 | 0.946 | -0.0517 | 2.45 | 2.73 | 4.6 | 2.34 | 4.39 | 0.461 | 1.15 | 0.444 | 0.602 | 0.903 | 0.803 | 0.104 | 1.48 | 0.766 | 2.13
6 | TCGAGTAGGTTCCCAATGGGGCATTCAGCTTTCT | -0.431 | -0.384 | -0.577 | -0.1 | -1.76 | -0.101 | -0.771 | 0.361 | 0.7 | 0.426 | 0.883 | 0.261 | -1.28 | -1.09 | -0.805 | -0.411 | -1.24 | -0.343 | -1.9 | -0.327
7 | CCCACTGGGGCATAAGGTTACCATAAGCCAGCCC | 0.325 | 1.44 | -0.234 | 0.476 | -1.1 | 2.36 | 3.91 | 4.26 | 1.73 | 3.6 | 3.37 | 4.87 | -0.75 | -0.412 | 0.0588 | 0.0928 | -0.684 | 1.07 | -0.44 | 1.46
